Our source for the activation values is PubChem BioAssay AID1508602 (The Scripps Research Institute Molecular Screening Center, 2020).

The campaign covered roughly 650,000 compounds. About 6,800 (1%) were called active. Rule as the data show it: active = activation above about 4.9%; inactive = the rest. Only a selection was taken, and actives are over-represented in it overall.

Sequence of G-protein coupled receptor 151 (Homo sapiens) (Q8TDV0 whole entry, looked up): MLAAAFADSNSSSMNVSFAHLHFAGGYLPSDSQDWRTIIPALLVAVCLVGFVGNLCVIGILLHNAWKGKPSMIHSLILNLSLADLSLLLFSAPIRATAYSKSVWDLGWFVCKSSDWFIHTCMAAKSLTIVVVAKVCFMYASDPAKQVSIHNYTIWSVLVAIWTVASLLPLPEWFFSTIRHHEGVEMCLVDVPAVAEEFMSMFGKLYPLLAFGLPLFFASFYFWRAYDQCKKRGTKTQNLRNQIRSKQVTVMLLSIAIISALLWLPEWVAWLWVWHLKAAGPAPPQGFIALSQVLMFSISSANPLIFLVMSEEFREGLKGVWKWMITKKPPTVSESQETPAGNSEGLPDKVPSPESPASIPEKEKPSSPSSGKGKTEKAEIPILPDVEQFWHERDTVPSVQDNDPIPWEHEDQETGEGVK

The experiment concerns the target G-protein coupled receptor 151 (Homo sapiens) (UniProt Q8TDV0). Nature of the experiment: activates the human receptor GPR151, primary screen, cell-based, PathHunter beta-arrestin, luminescence (AID 1508602).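 Also: 0% = median of compound wells and 100% = cells with positive control.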 The settings on record: PathHunter beta-arrestin GPR151 cells, at 11.2 µM, active compounds read high.
With `CN(C)S(=O)(=O)c1cccc(C(=O)N2CCCc3ccccc32)c1`, the activation was 1.08% (inactive).

Regarding `COc1ccc(NC(=O)C2CC(=O)N(C3CCCCC3)C2)cc1` (stereo not given), the activation was 0.591% (inactive).

On to `O=C(CCn1cnc2c(cnn2-c2ccc(F)cc2)c1=O)NCCC1=CCCCC1`, for which the activation is 7.05% (active).

In the case of `Cc1cc(=O)[nH]c(SCC(=O)Nc2cccc3ccccc23)n1`, the activation is 15.8% (active).

Consider `COc1cc(Nc2ccnc(Nc3ccncc3)n2)cc(OC)c1OC`, for which the activation is 1.57% (inactive).

With `COc1ccc(-c2noc(N3CCC(C(=O)NCCCN4CCN(C)CC4)CC3)n2)cc1`, the activation was 7.49% (active).

For the molecule `O=C(NNS(=O)(=O)c1ccc2ccccc2c1)Nc1ccc(F)cc1F`, the activation was -1.26% (inactive).

For the molecule `COc1cccc(N2C(=O)NC(=O)/C(=C/c3ccc(OC)c(O)c3)C2=O)c1`, the activation was 4.48% (inactive).

`O=C(Cc1cccs1)Nn1c(-c2cccc([N+](=O)[O-])c2)nc2ccccc2c1=O`: the activation is 5.65% (active).

With `CC(C)[C@H](O)C(=O)N1CCC(C(=O)Nc2ccc3[nH]ncc3c2)CC1`, the activation was -0.359% (inactive).

In the case of `O=C(C1CC1)N1CC[C@H]2[C@H](CCCN2C/C=C/c2ccco2)C1`, the activation is 0.174% (inactive).

In the case of `O=C(O)CC(NC(=O)c1ccccc1)c1ccc(F)cc1` (stereo not given), the activation was -0.457% (inactive).

For the molecule `C=CCN1C(=O)/C(=C\c2cc(Br)ccc2OCC)C(=O)NC1=S`, the activation is 0.0155% (inactive).

On to `C=CCSc1nnc(-c2cc(N(C)C)nc(N(C)C)n2)n1C`, for which the activation is 3.52% (inactive).

Turning to `Cc1ccccc1Cn1cc(SCC(=O)N2CCCC2)c2ccccc21`, the activation was -1.67% (inactive).

Take `O=c1c(Cl)c(-c2ccccc2)oc2ccccc12`: the activation was -1.04% (inactive).

With `CN(CC(=O)Nc1cccc(F)c1)C(=O)C1CCCCC1`, the activation was -0.0765% (inactive).

For the molecule `CCSCCOC(=O)C1=C(C)NC2=C(C(=O)CC(c3cccs3)C2)C1c1cc(OC)c(O)c([N+](=O)[O-])c1` (stereo not given), the activation is 0.362% (inactive).

Consider `Cc1ccc(C(=O)NCc2nc3nc(C)cc(C)n3n2)cc1`, for which the activation was 0.459% (inactive).

On to `Nc1cccc(N=Cc2c(O)[nH]c(=S)[nH]c2=O)c1`, for which the activation is -0.879% (inactive).

Take `O=C(Cn1c(=S)nc2ccccn21)N1CCc2ccccc2C1`: the activation is 7.33% (active).

On to `COC(=O)c1c(NC(=O)c2ccc(Cl)c(Cl)c2)sc2c1CCCC2`, for which the activation is 0.167% (inactive).

Take `CCN(CC)S(=O)(=O)c1ccc(NC(=O)c2ccc(F)cc2)cc1`: the activation is -0.476% (inactive).

For `CCN(CC)c1nc(Nc2ccccc2)nc(Nc2ccccc2)n1`, the activation was 6.59% (active).

`COc1ccccc1C1C(C(=O)Nc2ccc(F)cc2)=C(C)Nc2nc(CCCO)nn21` (stereo not given): the activation was -0.0995% (inactive).

Turning to `CCc1ccc(S(=O)(=O)NCCOc2cc(N3CCOCC3)ncn2)cc1`, the activation was 5.88% (active).

With `CCOC(=O)N1CCN(C(=O)CSc2nnc(-c3ccc(OC)cc3)o2)CC1`, the activation is -0.713% (inactive).

In the case of `Nc1ncnc(Oc2ccccc2Cl)c1[N+](=O)[O-]`, the activation is 1.64% (inactive).

Regarding `CC12CCC(C(=O)Nc3ncc(Cl)cc3Cl)(CC1=O)C2(C)C` (stereo not given), the activation is 5.35% (active).

In the case of `O=C(Nc1ccc(NC(=O)c2cccc3c(Br)cccc23)cc1)c1ccco1`, the activation is 34.7% (active).

`Cc1ccc(N2NC3(CCCCC3)NC2=S)cc1C`: the activation was 1.89% (inactive).

As to `O=C(COc1ccc([N+](=O)[O-])cc1)Nc1ccc2oc(-c3cccc(F)c3)nc2c1`, the activation was 6.49% (active).

Take `O=C(c1ccccc1)N1CCN(c2nc3ccccc3o2)CC1`: the activation is 0.594% (inactive).

Turning to `CCC[C@@H]1NC(=O)[C@@H]2C[C@H](NCc3nc(-c4ccc(F)cc4)cs3)CN2C1=O`, the activation was 5.66% (active).

Turning to `COc1ccc(C(=O)NNC(=O)c2ccccc2[N+](=O)[O-])cc1OC`, the activation is -0.216% (inactive).

On to `CCOC(=O)c1cccc(NC(=O)CCCOc2ccc(OC)cc2)c1`, for which the activation was 5.63% (active).

Turning to `Cc1ccc(N2C(=O)CC(NCc3ccc(F)cc3)C2=O)cc1` (stereo not given), the activation is -0.0057% (inactive).

`COc1cccc(CC(=O)N2CCc3nc(COc4ccccc4)c4c(c3C2)CO[C@@H](C)C4)c1`: the activation was 4.35% (inactive).

Consider `C/C=C/C=C/C(=O)N1C(=O)C(=O)c2ccccc21`, for which the activation is -4.81% (inactive).

Consider `Cc1ccc(N2C(=O)NC(NC(=O)c3cccs3)(C(F)(F)F)C2=O)cc1` (stereo not given), for which the activation is 1.1% (inactive).

On to `Nc1nc(SCc2cccc3ccccc23)c2[nH]cnc2n1`, for which the activation is -0.0695% (inactive).

On to `CCNc1nc(NC(C)C)nc(OCCOC(=O)c2ccccc2)n1`, for which the activation is 1.89% (inactive).

For the molecule `COc1ccc(CCNc2cc(C)nc(NCc3ccc4c(c3)OCO4)n2)cc1`, the activation is -0.591% (inactive).

Turning to `CC(C)c1ccc(CN[C@H]2C[C@H]3C(=O)N[C@@H](COCc4ccccc4)C(=O)N3C2)cc1`, the activation is 5.83% (active).

On to `COC(=O)c1ccc2c(=O)n(CCN3CCOCC3)c(SCc3cc(C(C)=O)ccc3OC)nc2c1`, for which the activation is -0.152% (inactive).

Turning to `Cc1cccc(CN[C@H]2C[C@H]3C(=O)N[C@@H](CC(C)C)C(=O)N3C2)c1`, the activation was 1.59% (inactive).

As for `COc1cccc(/C=N/N=C2/NC(=O)CS2)c1O`, the activation is -1.32% (inactive).

As to `CCCCCC(=O)N/N=C(/C)c1ccc(O)cc1O`, the activation was 7.91% (active).

As to `COc1ccccc1N1CCN(c2ncnc3sc(C(=O)Nc4ccc5c(c4)OCCO5)c(C)c23)CC1`, the activation was -0.8% (inactive).

For `CC(C)(C)C1CCC(=NNC(=O)C(=O)NCCc2ccccc2)CC1` (stereo not given), the activation was 6.69% (active).

As to `COc1ccccc1C(=O)N1CCN2C(=O)CN(C)C(=O)[C@H]2C1`, the activation is 1.54% (inactive).

On to `O=C(Nc1ccc2c(c1)C(=O)Nc1cc(Cl)ccc1O2)c1cccc(F)c1`, for which the activation is -0.172% (inactive).

As for `CCCN1C(=O)c2ccc(C(=O)Nc3ccc(O)cc3C(=O)O)cc2C1=O`, the activation is -4.67% (inactive).

Turning to `O=[N+]([O-])c1cccc(COC2=NS(=O)(=O)c3ccccc32)c1`, the activation was 0.739% (inactive).

In the case of `COc1nc(Nc2ccccc2)nc(-c2c(C)noc2C)n1`, the activation was 5.15% (active).

Take `CCOc1cc2c(cc1OCC)C(c1cc(F)c(F)c(F)c1)NCC2` (stereo not given): the activation was -0.242% (inactive).

For `CSCCC(NC(C)=O)C(=O)OCC(=O)Nc1nnc(C(C)C)s1` (stereo not given), the activation was -1.34% (inactive).

Take `O=C(CNC(=S)N(Cc1cccs1)C1CCCCC1)NCCC1=CCCCC1`: the activation was 2.8% (inactive).

In the case of `COc1ccc(-c2nnc(SCC(=O)Nc3ccc(Br)cc3)nc2-c2ccc(OC)cc2)cc1`, the activation is 1.77% (inactive).

Regarding `CC1C(=O)NC(=O)N1c1ccc(Cl)cc1` (stereo not given), the activation was 2.6% (inactive).

`CCc1c(C(=O)N2CCN(c3cccc(Cl)c3)CC2)[nH]c(C)c1C(C)=O`: the activation is 4.26% (inactive).

As to `Cc1c2cnn(-c3ccccc3)c(=O)c2c(C)n1CCCC(=O)N1CCN(C)CC1`, the activation was 0.178% (inactive).

For `O=C(Cn1c(=O)n(Cc2ccc3c(c2)OCO3)c(=O)c2cccnc21)Nc1ccc(F)cc1`, the activation is -0.979% (inactive).

On to `CCOc1ccc(NC(=O)CSC2=C(C#N)C(c3ccc(Cl)cc3Cl)CC(=O)N2)cc1` (stereo not given), for which the activation was -1.43% (inactive).

In the case of `COc1cc([N+](=O)[O-])ccc1NC(=S)NCc1cc(C)n(C)n1`, the activation was 6.53% (active).

As to `COc1ccc(N2C(=O)CN(C(=O)c3cc(C(F)(F)F)[nH]n3)CC23CCCC3)cc1`, the activation is -0.225% (inactive).

In the case of `CCN(CC)S(=O)(=O)c1ccc(N2CCCC2)c(NC(=O)c2ccc([N+](=O)[O-])o2)c1`, the activation was 5.27% (active).

For `O=C1NCCN(Cc2ccc(F)c(F)c2)C1CC(=O)N1CCCC1` (stereo not given), the activation was -0.422% (inactive).

With `CCOC(=O)C1=CN(c2ccc(C)cc2)C=C(C(=O)OCC)C1c1ccc(Cl)c(Cl)c1`, the activation was 1.19% (inactive).

Regarding `CCN(CC)C(=O)C1CCCN(c2nc(NCc3cccc(C(F)(F)F)c3)c3cc(OC)c(OC)cc3n2)C1` (stereo not given), the activation was -0.297% (inactive).

As for `CCN(CC)S(=O)(=O)c1cccc(C(=O)N/N=C(\C)c2ccc(C#N)cc2)c1`, the activation is -0.108% (inactive).

Take `O=C(Nc1ccncc1NC(=O)c1ccco1)c1ccco1`: the activation is 0.598% (inactive).

Consider `COc1ccc(NC(=O)CN(c2cc(OC)ccc2OC)S(C)(=O)=O)c(OC)c1`, for which the activation is 0.777% (inactive).

Turning to `Cc1sc2nc(Cc3ccccc3)[nH]c(=O)c2c1C`, the activation was 0.303% (inactive).

With `O=C1OC(/C=C/c2cccc(Cl)c2Cl)=NC/1=C\c1cccc([N+](=O)[O-])c1`, the activation was 0.433% (inactive).

For the molecule `Cc1ccc(NC(=O)CSc2nnc(-c3ccc(O)cc3)n2C)cc1N`, the activation is -0.276% (inactive).

Regarding `CC(C)c1ccc(N2C(=O)C3C(C2=O)C2(c4ccccc4)C(=O)C3(c3ccccc3)C(c3ccccc3)=C2c2ccccc2)cc1` (stereo not given), the activation was 2.7% (inactive).

Turning to `N=c1c(C(=O)NCc2cccnc2)cc2c(=O)n3ccccc3nc2n1CCO`, the activation is 1.18% (inactive).

In the case of `N#Cc1ccc(C(=O)OCc2ccc(Br)cc2)cc1`, the activation was -1.47% (inactive).

Turning to `COc1ccc(-c2csc3ncc(C(=O)N(C)C(C)C)c(=O)n23)cc1`, the activation was 1.24% (inactive).

In the case of `COc1ccc(/C=C2\C(=O)NC(=O)N(c3ccc([N+](=O)[O-])cc3)C2=O)cc1OC`, the activation is -0.83% (inactive).

Take `Cc1cc(C)c(S(=O)(=O)Nc2cccc(N3CCCS3(=O)=O)c2)c(C)c1`: the activation was 0.72% (inactive).

As to `COc1ccccc1N1CCN(CCNC(=O)c2ccc(F)cc2)CC1`, the activation is -2.55% (inactive).

Regarding `O=C(Nc1ccc(-c2ccncc2)cn1)C1COc2ccccc2O1` (stereo not given), the activation is -2.03% (inactive).

As for `CNC(=O)c1c(NC(=O)c2cccc(OC)c2)sc2c1CCC2`, the activation is -0.776% (inactive).

As for `CC(=O)Oc1cccc(N2C(=O)C3C4c5ccccc5C(C)(c5ccccc54)C3C2=O)c1` (stereo not given), the activation is 22.7% (active).

Take `CC(=O)c1c(C)[nH]c(C(=O)CN2CCN(C(=O)c3ccccc3)CC2)c1C`: the activation is 0.331% (inactive).

Consider `CC(C(=O)O)c1ccc(NC(=O)OC(C)(C)C)cc1` (stereo not given), for which the activation was -1.31% (inactive).

Take `CCN(CC)c1nc(Nc2cc(OC)c(OC)c(OC)c2)nc(Nc2nc3ccccc3n2C)n1`: the activation was -0.32% (inactive).

For `Cc1ccc2oc(-c3cccc(NC(=O)c4ccc(F)cc4)c3)nc2c1`, the activation is 0.17% (inactive).

As to `Cc1ccc(S(=O)(=O)c2nnn3c2nc(NCc2ccco2)c2ccccc23)cc1`, the activation is -0.413% (inactive).

Turning to `CC(C)CC(=O)N1CCc2ccccc2C1`, the activation was -1.1% (inactive).

`C1CCC(Nc2nc3nonc3nc2NC2CCCCC2)CC1`: the activation was -0.129% (inactive).

As to `CCOC(=O)c1c(NC(=O)C(C)Sc2nnc(CNC(=O)COc3ccccc3)n2-c2cccc(Cl)c2)sc2c1CCC2` (stereo not given), the activation is -0.72% (inactive).

For `CC(C)CNC(=O)c1ccc(F)c(S(=O)(=O)N2CCOCC2)c1`, the activation is 1.07% (inactive).
